PubChem BioAssay (EPA / NIEHS)
“And” between values parts separate entries of the source, which are not always exact repeats. Identical values can stand only once. Where a structure was tested more than once in an assay, its records may differ in their call. The source made the active and inactive calls. Rule for the calls: active = hit-call score of the fitted dose curve at least 0.9, where 1 is the maximum; inactive = score below 0.9.

What was measured:
[1] = APR_HepG2_P-H2AX_72hr: Apredica 72-hour HepG2 Assay for H2AX Phosphorylation (AID 2282916); conditions: imaging, actives raise or lower the signal;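 note: phospho-histone H2A.x immunostain intensity per cell marking DNA damage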
Procedure, shortened: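 HepG2 human liver cells were exposed for 72 hr to compounds at 0.39–200 uM (10 concentrations, duplicate per plate) in 0.5% v/v DMSO. Fixed, permeabilized cells were immunolabeled for phospho-histone H2A.x with Hoechst 33342 and imaged by HCS fluorescence; bidirectional fit versus DMSO.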

[2] = APR_HepG2_MitoMembPot_72hr: Apredica 72-hour HepG2 Assay for Mitochondrial Membrane Potential (AID 2282917); conditions: imaging, actives raise or lower the signal
Procedure, shortened: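 HepG2 cells exposed 72 h to compounds at 0.39–200 uM (0.5% v/v DMSO, duplicates); MitoTracker Red CMXRos 250 nM loaded 30 min before 3.7% formaldehyde fixation, imaged by HCS fluorescence. Bidirectional fit versus DMSO.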

[3] = APR_HepG2_MitoticArrest_72hr: Apredica 72-hour HepG2 Assay for Mitotic Arrest (AID 2282918); conditions: high-content imaging, actives raise or lower the signal
Procedure, shortened: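 Read-out is phospho-histone H3 immunofluorescence with Hoechst nuclear segmentation, imaged at 20x. Human HepG2 liver cells received ten concentrations (0.39–200 uM, final DMSO 0.5% v/v) for 72 hr before fixation. Gain or loss of signal was fitted relative to DMSO.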

[4] = APR_HepG2_MicrotubuleCSK_72hr: Apredica 72-hour HepG2 Assay for Microtubule CSK Stabilty (AID 2282919); conditions: HepG2 microtubule cytoskeleton, high-content imaging, actives raise or lower the signal
Procedure, shortened: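 HepG2 human liver cells were dosed for 72 h at ten concentrations from 0.39 to 200 uM in duplicate (0.5% v/v DMSO final). Fixed, permeabilized cells were immunostained for alpha-tubulin (Cy5) with a Hoechst counterstain and imaged at 20x.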

[5] = APR_HepG2_StressKinase_72hr: Apredica 72-hour HepG2 Assay for Stress Kinase (AID 2282921); conditions: HepG2 stress kinase (phospho-c-Jun) imaging, actives raise or lower the signal
Procedure, shortened: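 Cells were exposed for 72 h to ten concentrations (0.39–200 uM, duplicate) at 0.5% v/v DMSO final, then fixed with 3.7% formaldehyde, permeabilized and immunostained for phospho-c-Jun (Cy3 secondary) with Hoechst nuclear counterstain.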

[6] = APR_HepG2_StressKinase_24hr: Apredica 24-hour HepG2 Assay for Stress Kinase (AID 2282922); conditions: HepG2 stress kinase (phospho-c-Jun) imaging, actives raise or lower the signal
Procedure, shortened: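 HepG2 cells exposed 24 hr to compound at 0.39–200 uM (10 concentrations, duplicate), 0.5% v/v DMSO final. Fixed in 3.7% formaldehyde, permeabilized with Triton X-100, immunolabeled for phospho-c-Jun with Hoechst 33342; HCS fluorescence imaging, bidirectional fit versus DMSO.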

[7] = APR_HepG2_MitoMass_72hr: Apredica 72-hour HepG2 Assay for Mitochondrial Mass (AID 2282924); conditions: high-content imaging, actives raise or lower the signal;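 note: MitoTracker Red CMXRos stain intensity per cell imaged as mitochondrial mass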
Procedure, shortened: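 HepG2 cells were exposed for 72 hr to compounds at 0.39–200 uM (ten concentrations, duplicate, 0.5% v/v DMSO final). Live cells were stained with 250 nM MitoTracker Red CMXRos for 30 min, then fixed in 3.7% formaldehyde and imaged by HCS fluorescence.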

[8] = APR_HepG2_NuclearSize_72hr: Apredica 72-hour HepG2 Assay for Nuclear Size (AID 2282925); conditions: high-content imaging, actives raise or lower the signal
Procedure, shortened: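 HepG2 cells were exposed to compounds at ten concentrations from 0.39 to 200 uM (duplicate, 0.5% DMSO final) for 72 hr. After fixation in 3.7% formaldehyde, nuclei were stained with Hoechst 33342 (2 ug/mL) and imaged at 20x.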

[9] = ATG_CRE_CIS: Attagene CIS-FACTORIAL HepG2 Assay for human cAMP Responsive Element (CRE) binding protein 3 (AID 2282926); conditions: HepG2 CRE cis-reporter, Attagene multiplexed mRNA; actives raise or lower the signal
Procedure, shortened: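 Human liver HepG2, transient MRTU transfection, 24 h compound exposure. Total RNA → oligo(dT) RT → PCR → 6-FAM primer extension → HpaI cut → CE. Activity called both directions vs DMSO.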

[10] = molecular target: CCAAT/enhancer-binding protein beta (Homo sapiens) (UniProt P17676); test: ATG_C_EBP_CIS: Attagene CIS-FACTORIAL HepG2 Assay for human CCAAT/Enhancer Binding Protein (C/EBP) beta (AID 2282927); conditions: HepG2 Attagene cis-factorial transcription factor reporter; actives raise or lower the signal
Procedure, shortened: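 Chemical-treated HepG2 cells (24 h) bearing cis-regulated reporter constructs were processed for total RNA, then reverse transcription, PCR amplification, fluorescent primer extension and fragment analysis; gain- and loss-of-signal were fitted against DMSO.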

[11] = ATG_CMV_CIS: Attagene CIS-FACTORIAL HepG2 Assay for human CMV (Internal Marker) (AID 2282928); conditions: HepG2 CMV promoter reporter, transcription factor profiling; actives raise or lower the signal;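 note: endpoint acts as a background internal control marker rather than a target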
Procedure, shortened: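 CMV internal-marker background readout in transiently transfected HepG2 cells bearing cis-regulated reporter units. Reporter mRNA is measured 24 h after dosing by RT-PCR and capillary electrophoresis, with bidirectional fitting against DMSO.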

[12] = ATG_DR4_LXR_CIS: Attagene CIS-FACTORIAL HepG2 Assay for human Liver X Receptor (LXR), DR4 submotif (AID 2282929); conditions: HepG2 Attagene DR4 cis-reporter, mRNA transcription; actives raise or lower the signal
Procedure, shortened: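 Total RNA from 24 h-treated, MRTU-transfected HepG2 cells underwent reverse transcription, PCR, fluorescent primer extension and restriction digestion before capillary electrophoresis. Both increases and decreases in reporter signal were fitted against DMSO.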

[13] = molecular target: Aryl hydrocarbon receptor (Homo sapiens) (UniProt P35869); test: ATG_Ahr_CIS: Attagene CIS-FACTORIAL HepG2 Assay for human Aryl Hydrocarbon Receptor (Ahr) (AID 2282930); conditions: HepG2 AhR cis-factorial reporter transcription; actives raise or lower the signal
Procedure, shortened: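 Following 24 h of chemical dosing, transfected HepG2 liver cells with cis-driven reporter units were lysed for RNA; reporter mRNA was quantified via RT-PCR and capillary electrophoresis, and responses fitted bidirectionally from DMSO.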

[14] = ATG_AP_1_CIS: Attagene CIS-FACTORIAL HepG2 Assay for human Activator Protein 1 (AP-1) (AID 2282931); conditions: HepG2 Attagene cis-factorial AP-1 reporter mRNA; actives raise or lower the signal
Procedure, shortened: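 HepG2, transient cis-reporter transfection; 24 h; readout RT-PCR/CE fluorescence; DMSO baseline, gain and loss fitted.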

[15] = ATG_AP_2_CIS: Attagene CIS-FACTORIAL HepG2 Assay for human Activator Protein 2 (AP-2) (AID 2282932); conditions: HepG2 AP-2 cis-reporter, Attagene transcription factor profiling; actives raise or lower the signal
Procedure, shortened: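 HepG2 cells were transiently transfected with multiple cis-promoter reporter transcription units and dosed for 24 h. Reporter mRNA was measured by RT-PCR with capillary electrophoresis fluorescence; bidirectional fits relative to DMSO baseline.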

[16] = ATG_BRE_CIS: Attagene CIS-FACTORIAL HepG2 Assay for human Bone Morphogenetic Protein (BMP) Response Element (BRE) (AID 2282933); conditions: HepG2 BMP response element reporter, Attagene transcription factor profiling; actives raise or lower the signal
Procedure, shortened: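 Multiplexed cis-reporter assay, HepG2, 24 h exposure. mRNA from reporter units quantified via RT-PCR/CE; DMSO baseline; bidirectional curve fit.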

[17] = molecular target: Transcription factor E2F1 (Homo sapiens) (UniProt Q01094); test: ATG_E2F_CIS: Attagene CIS-FACTORIAL HepG2 Assay for human E2F Transcription Factor 1 (AID 2282935); conditions: HepG2 Attagene cis-reporter, E2F reporter RNA transcripts; actives raise or lower the signal
Procedure, shortened: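 HepG2 cells transiently transfected with multiplexed cis-element reporter units, dosed for 24 h. Reporter mRNA measured by RT-PCR, 6-FAM primer-extension labeling, HpaI digestion and capillary electrophoresis; bidirectional fit versus DMSO baseline.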

[18] = ATG_E_Box_CIS: Attagene CIS-FACTORIAL HepG2 Assay for human Enhancer Box (E-box) (AID 2282936); conditions: HepG2 E-box cis-reporter transcription, actives raise or lower the signal
Procedure, shortened: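 HepG2 cells transiently transfected with multiplexed cis-element reporter units sensing endogenous transcription factor activity; 24 h compound exposure. Reporter mRNA measured by RT-PCR, 6-FAM primer extension, HpaI digestion and capillary electrophoresis; bidirectional fit versus DMSO.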

[19] = ATG_M_61_CIS: Attagene CIS-FACTORIAL HepG2 Assay for M61 Transcription Factor (Internal Marker) (AID 2282937); conditions: HepG2 Attagene CIS-FACTORIAL M61 internal marker reporter; actives raise or lower the signal
Procedure, shortened: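 Transfect HepG2 with MRTUs; dose 24 h; isolate RNA; reverse-transcribe with DNase I treatment; PCR-amplify, FAM-label and cut with HpaI for 2 h at 37 C; resolve by CE. Bidirectional fitting against DMSO.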

[20] = molecular target: Retinoic acid receptor alpha (Homo sapiens) (UniProt P10276); test: ATG_DR5_RAR_CIS: Attagene CIS-FACTORIAL HepG2 Assay for human Retinoic Acid Receptor Alpha (RARE), DR5 submotif (AID 2282934); conditions: HepG2 Attagene cis-factorial RARE DR5 reporter, mRNA; actives raise or lower the signal;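 for AC50: reporter responds to endogenous RAR alpha beta and gamma in HepG2 not RARA alone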
Procedure, shortened: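 Transfected HepG2 reporter cells are exposed to chemicals for 24 h. Then RNA is extracted and the DR5 element reporter transcript is measured by RT-PCR and capillary electrophoresis, with bidirectional curve fitting relative to DMSO.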

Measured: AC50

Chain of Transcription factor E2F1 (Homo sapiens) (Q01094 whole entry, looked up): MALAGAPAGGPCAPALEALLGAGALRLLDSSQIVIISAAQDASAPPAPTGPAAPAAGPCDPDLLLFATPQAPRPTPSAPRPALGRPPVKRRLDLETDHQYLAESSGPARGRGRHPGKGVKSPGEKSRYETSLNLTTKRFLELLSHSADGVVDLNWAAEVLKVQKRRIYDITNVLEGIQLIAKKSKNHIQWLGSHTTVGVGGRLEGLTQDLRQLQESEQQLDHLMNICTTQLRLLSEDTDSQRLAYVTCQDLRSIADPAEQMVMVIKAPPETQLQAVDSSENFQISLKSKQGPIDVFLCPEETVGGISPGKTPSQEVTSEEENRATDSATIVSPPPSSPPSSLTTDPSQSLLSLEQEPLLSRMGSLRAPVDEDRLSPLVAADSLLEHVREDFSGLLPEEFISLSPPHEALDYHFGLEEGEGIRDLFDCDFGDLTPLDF
Chain of Retinoic acid receptor alpha (Homo sapiens) (P10276 whole entry, looked up): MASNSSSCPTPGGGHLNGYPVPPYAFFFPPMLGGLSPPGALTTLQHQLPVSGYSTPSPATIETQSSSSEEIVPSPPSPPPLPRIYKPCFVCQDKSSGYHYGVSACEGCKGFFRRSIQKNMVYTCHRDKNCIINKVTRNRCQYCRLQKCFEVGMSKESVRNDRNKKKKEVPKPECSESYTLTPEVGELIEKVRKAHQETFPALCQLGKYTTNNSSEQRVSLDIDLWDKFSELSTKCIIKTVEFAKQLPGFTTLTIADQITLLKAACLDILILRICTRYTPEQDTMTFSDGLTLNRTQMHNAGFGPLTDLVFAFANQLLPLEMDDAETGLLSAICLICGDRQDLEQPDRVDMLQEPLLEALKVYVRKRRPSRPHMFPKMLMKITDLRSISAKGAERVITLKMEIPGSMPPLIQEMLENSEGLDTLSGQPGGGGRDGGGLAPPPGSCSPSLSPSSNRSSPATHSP
Chain of CCAAT/enhancer-binding protein beta (Homo sapiens) (P17676 whole entry, looked up, the tested form may be a part): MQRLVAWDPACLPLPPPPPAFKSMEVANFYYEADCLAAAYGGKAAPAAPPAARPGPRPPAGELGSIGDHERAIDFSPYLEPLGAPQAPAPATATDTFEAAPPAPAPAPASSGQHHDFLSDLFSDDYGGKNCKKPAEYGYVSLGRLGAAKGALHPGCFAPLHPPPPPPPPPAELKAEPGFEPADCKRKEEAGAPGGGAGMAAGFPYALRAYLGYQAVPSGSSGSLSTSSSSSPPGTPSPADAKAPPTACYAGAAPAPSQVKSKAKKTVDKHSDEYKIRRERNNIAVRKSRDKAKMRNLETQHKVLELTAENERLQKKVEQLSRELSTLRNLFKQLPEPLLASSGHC
Chain of Aryl hydrocarbon receptor (Homo sapiens) (P35869 whole entry, looked up): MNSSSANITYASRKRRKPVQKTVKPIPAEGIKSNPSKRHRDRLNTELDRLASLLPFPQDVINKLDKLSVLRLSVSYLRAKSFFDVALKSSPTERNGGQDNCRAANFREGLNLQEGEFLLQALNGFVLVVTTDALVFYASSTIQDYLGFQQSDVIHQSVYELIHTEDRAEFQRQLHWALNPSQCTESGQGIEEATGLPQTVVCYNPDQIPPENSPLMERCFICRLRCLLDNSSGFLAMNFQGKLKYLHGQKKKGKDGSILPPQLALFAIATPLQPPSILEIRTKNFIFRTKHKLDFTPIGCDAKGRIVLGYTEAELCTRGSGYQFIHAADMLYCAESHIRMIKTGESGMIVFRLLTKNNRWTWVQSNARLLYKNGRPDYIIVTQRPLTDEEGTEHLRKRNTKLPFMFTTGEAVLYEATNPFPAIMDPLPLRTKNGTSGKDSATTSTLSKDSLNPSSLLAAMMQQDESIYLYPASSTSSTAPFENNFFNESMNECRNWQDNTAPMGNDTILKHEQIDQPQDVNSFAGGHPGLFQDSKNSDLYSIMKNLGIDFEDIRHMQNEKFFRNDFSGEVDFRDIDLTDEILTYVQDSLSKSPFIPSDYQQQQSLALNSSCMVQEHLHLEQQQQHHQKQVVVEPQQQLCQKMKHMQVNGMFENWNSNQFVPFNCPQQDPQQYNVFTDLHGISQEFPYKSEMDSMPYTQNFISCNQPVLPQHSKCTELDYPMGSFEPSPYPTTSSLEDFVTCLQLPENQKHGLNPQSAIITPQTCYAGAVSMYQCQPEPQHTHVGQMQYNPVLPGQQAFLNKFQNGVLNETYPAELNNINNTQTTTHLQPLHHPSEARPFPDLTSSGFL

CN(C)N=O
not listed: [20]
inactive: all other assays above

C[C@@H]1C[C@@H]([C@H](O)CC2CC(=O)NC(=O)C2)C(=O)[C@@H](C)C1
active: [3] 0.564 µM | [4] 1.11 µM | [10] 1.31 µM [middle of 4 runs] | [11] 0.286 µM | [14] 24.1 µM and 11.9 µM | [16] 16.6 µM and 5.79 µM and 22.8 µM | [17] 573 nM and 632 nM
inactive: [1] | [2] | [5] | [6] | [7] | [8] | [11] | [14] | [16] | [17] | [19]

C[C@]12CCC(=O)C[C@@H]1CC[C@@H]1[C@@H]2CC[C@]2(C)[C@@H](O)CC[C@@H]12
active: [1] 91.2 µM | [12] 116 µM | [13] 23.1 µM | [16] 65.4 µM and 87 µM | [18] 24 µM and 23.2 µM and 13.8 µM
inactive: [2] | [3] | [4] | [5] | [6] | [7] | [8] | [9] | [10] | [12] | [13] | [14] | [15] | [16] | [17] | [18] | [19]

ClCC(Cl)CCl
not listed: [13] | [20]
inactive: all other assays above

C[C@@H](Oc1ccc(Cl)cc1Cl)C(=O)O
not listed: [1] | [2] | [3] | [4] | [5] | [6] | [7] | [8]
inactive: all other assays above

CC(C)(OO)c1ccccc1
active: [1] 56.7 µM | [3] 59.4 µM | [5] 49.4 µM | [20] 48.2 µM | [18] 55.2 µM
not listed: [10]
inactive: all other assays above

O=c1[nH]c(=O)[nH]c(=O)[nH]1
active: [2] 99.5 µM
not listed: [9]
inactive: all other assays above

Oc1cccc2cccnc12
active: [1] 16.9 µM | [3] 5.23 µM | [5] 18.8 µM | [7] 3.1 µM | [13] 165 µM | [14] 24.8 µM | [18] 69.2 µM
inactive: [2] | [4] | [6] | [8] | [9] | [10] | [12] | [13] | [14] | [15] | [16] | [17] | [18] | [19]

CCN1CCC2(CC1)COc1cc3c(cc12)N(C(=O)c1ccc(-c2ccc(-c4nnc(C)o4)cc2C)cc1)CC3
active: [1] 41.7 µM | [2] 75.1 µM | [3] 6.34 µM | [5] 5.12 µM | [6] 47.9 µM | [7] 44.7 µM | [11] 5.81 µM
not listed: [20]
inactive: all other assays above

CC(C)(C)CC(C)(C)c1ccc(O)cc1
inactive: [1] | [2] | [3] | [4] | [5] | [6] | [7] | [8] | [9] | [10] | [12] | [14] | [15] | [16] | [17] | [18] | [19]
active: [12] 14.4 µM | [14] 19.4 µM | [18] 8.06 µM

CCOC(=O)Nc1cccc(OC(=O)Nc2ccccc2)c1
not listed: [1] | [2] | [3] | [4] | [5] | [6] | [7] | [8]
inactive: all other assays above

CC(C)CCCCCCOC(=O)c1ccccc1C(=O)OCCCCCCC(C)C
inactive: [9] | [10] | [11] | [12] | [13] | [14] | [15] | [16] | [17] | [18] | [19]

CC(C#N)CCC#N (configuration not stated)
inactive: [9] | [10] | [11] | [12] | [13] | [14] | [15] | [16] | [17] | [18] | [19]

C=CC(=O)N(C)C
inactive: [9] | [10] | [11] | [12] | [13] | [14] | [15] | [16] | [17] | [18] | [19]
